Screening results deposited in PubChem BioAssay by National Center for Advancing Translational Sciences (NCATS).
Rows were chosen to be rich in hits. Some 20% of all compounds tested hit in one or more screens of this group.
HCMV antiviral = blocks human cytomegalovirus replication; HFF cells, HCMV-luciferase reporter, 72 h; stronger effect = lower value; activity change, negative = inhibition, % at 57.5 µM; AID 1259415; actives 4.5% (n = 410,000); in the data active means activity change below about -60%; inconclusive means no clear call, values can overlap the other calls; inactive means above about -39%
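Steps: HFFs plated, 16 h 37C; compounds added; HCMV-luciferase added to MOI 1 PFU/cell; 72 h 37C; OneGlo reagent, 5 min room temperature; luminescence read, normalized to controls.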
Pf growth 96h = P. falciparum growth inhibition at 96 hours | Potency, µM (top dose mostly 28.7 µM), usual class: inhibitors | P. falciparum luciferase reporter growth, 96 h | actives 6.9% (n = 320,000)
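Luminescence readout: decreased luciferase signal marks inhibited growth of reporter-expressing P. falciparum in infected red cells (2% hematocrit, 0.05% parasitemia final), exposed to compound two generations (96 h, 37 C, 5% CO2).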
CHX counter = counter-screen for Shiga toxin inhibitors: cycloheximide protein synthesis inhibition; cell reporter, cycloheximide protein synthesis inhibition counterscreen; actives 12% (n = 300,000); max response, %; in the data active means max response mostly above about 13%, no sharp cut-off; inactive means mostly below about 14%; further: read at 38.3 µM for the half of the compounds with a filed dose
Shiga inhibitor = blocks Shiga toxin action in Vero cells. Vero cells, Shiga toxin protein synthesis inhibition reporter. inhibition, % at 38.7 µM. actives 9.2% (n = 290,000); in the data active means inhibition mostly above about 28%, no sharp cut-off; inactive means mostly below about 43%
Pf growth 48h = inhibits P. falciparum growth in the first generation, 48 h. actives 5.9% (n = 310,000). Potency, µM (titrated, usually from 28.7 µM), usual class: inhibitors. P. falciparum luciferase growth in erythrocytes, 48 h
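Erythrocytes infected with P. falciparum carrying an integrated firefly luciferase reporter (2% hematocrit, 0.1% parasitemia final) were exposed to compounds in RPMI 1640 with 0.5% Albumax at 37 C, 5% CO2. Growth inhibition was scored as reduced luminescence.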
Large screens that a line does not name were inactive; ! = a repeat was not active. Unless noted, the call rests on the fitted dose curve; in most records, active means well fitted inhibition curve with a large enough effect; inconclusive means small, poorly fitted or top-dose-only effect, or another doubt; inactive means no such curve, though single readings can be large or run the other way.

Brc1ccc(C[n+]2ccccc2)cc1	Pf growth 96h 7.4µM, Pf growth 48h 2.9µM (no result: CHX counter, Shiga inhibitor)
O=C(COC(=O)CCc1ccccc1)NCc1ccc2c(c1)OCO2	none (no result: Pf growth 96h, CHX counter, Shiga inhibitor, Pf growth 48h)
COc1ccc(-c2noc(C3CC(=O)N(c4ccc5c(c4)OCCO5)C3)n2)c(OC)c1 (centres undefined)	none (no result: Pf growth 96h, CHX counter, Shiga inhibitor, Pf growth 48h)
Cc1ccc(-c2ccc(/C=C3\C(=O)ON=C3c3ccccc3)o2)c([N+](=O)[O-])c1	HCMV antiviral -94.5
Cc1ccc(CNc2cc(C(=O)O)ccc2C)s1	none
Cn1c(=O)[nH]c(NC2CCCCC2)c(N=O)c1=O	HCMV antiviral inconclusive
FC(F)(F)C1=CC(c2ccc(Br)cc2)=NCCN1	Pf growth 96h 6.6µM, Pf growth 48h inconclusive
O=C(CCC(=O)c1ccccc1)NC1CCCN(Cc2ccccc2F)C1 (centres undefined)	Pf growth 96h inconclusive
CCn1c(SCc2ccccc2Cl)nc(=O)c2c(C(=O)OC)cc(C3CC3)nc21	none (no result: Pf growth 96h, CHX counter, Shiga inhibitor, Pf growth 48h)
Cc1nnc(Sc2cc(C(=O)NCc3ccco3)c3ccccc3n2)s1	CHX counter 35, Pf growth 48h inconclusive (no result: Pf growth 96h)
Cc1ccc(C[n+]2cc(-c3ccc(Cl)cc3)n3c2CCC3)cc1	HCMV antiviral -60.6, Pf growth 96h 0.415µM, Pf growth 48h 1.04µM
Cn1cc(Cl)c(C(=O)OCC(=O)c2ccccc2)n1	Pf growth 96h 13.1µM, CHX counter 27.4, Shiga inhibitor 36.0
Cn1c(=O)[nH]c(=O)c2c1nc([N+](=O)[O-])n2Cc1ccccc1	HCMV antiviral -97, Pf growth 96h 13µM, Pf growth 48h 7.4µM
CCN(C(=O)c1cc2c(s1)-c1ccccc1OC2)c1cc(OC)ccc1OC	Pf growth 96h 11.7µM, Pf growth 48h inconclusive
COc1ccc(NC(=O)c2cc(-c3ccncc3)nc3ccccc23)c(OC)c1	none (no result: Pf growth 96h, CHX counter, Shiga inhibitor, Pf growth 48h)
COC(=O)c1c(C)nn(-c2ccccc2)c1-n1cccc1	Pf growth 96h inconclusive (no result: Pf growth 48h)
CCCC(c1nnnn1CC1CCCO1)N1CCN(c2cc(Cl)ccc2C)CC1 (centres undefined)	Pf growth 48h 13µM
COc1cc(CN(C2CCCCC2C)S(=O)(=O)c2ccc(S(=O)(=O)NC3CC3)cc2)cc(OC)c1OC (centres undefined)	Pf growth 48h 8.3µM
CC(=O)Nc1ccc(N=NC2C(=O)N(C(N)=S)N=C2C)cc1 (centres undefined)	Pf growth 96h inconclusive, CHX counter 20.8
Cc1ccc(S(=O)(=O)Nc2cc(C)cn(Cc3ccccc3)c2=O)cc1	HCMV antiviral inconclusive, Pf growth 48h inconclusive
Cc1ccc(C(=O)CCC(=O)OCC(=O)N(C)c2c(N)n(Cc3ccccc3)c(=O)[nH]c2=O)cc1	none (no result: CHX counter, Shiga inhibitor)
CCc1ccc(N(C(=O)CCC(=O)Nc2cc(C)on2)C(C(=O)NC(C)(C)C)c2ccc(OC)cc2)cc1 (centres undefined)	HCMV antiviral inconclusive, Pf growth 48h 2.1µM
Cc1cc(C)nc(N2CCC(C(=O)O)CC2)n1	none
CCCC(c1nnnn1CS(=O)(=O)c1ccc(C)cc1)N1CCN(c2ccc(F)cc2)CC1 (centres undefined)	Pf growth 96h inconclusive, Pf growth 48h 16.5µM
Cc1c(OCc2ccc([N+](=O)[O-])cc2)ccc2c3c(c(=O)oc12)CCC3	CHX counter 31
COC(=O)c1cc2ccccc2c(-c2c(OC)c(C(=O)OC)cc3ccccc23)c1OC	HCMV antiviral inconclusive, Pf growth 96h 11.7µM, Pf growth 48h inconclusive
CCN(CC)C(=O)C1=C(C)N(CCC2=CCCCC2)C(=O)C(CC(=O)NCc2cccs2)C1 (centres undefined)	none (no result: Pf growth 96h, CHX counter, Shiga inhibitor, Pf growth 48h)
COC(=O)c1ccc(NC(=O)C2(S(=O)(=O)c3ccc(C)cc3)CC2)cc1	none (no result: Pf growth 96h, CHX counter, Shiga inhibitor, Pf growth 48h)
CCCC(C)NC(=O)c1ccc(C2SCC(=O)N2Cc2ccco2)cc1 (centres undefined)	Pf growth 96h inconclusive, Pf growth 48h inconclusive
O=C(CSc1nnc(-c2ccco2)o1)c1ccc([N+](=O)[O-])cc1	none
Cc1ccc(NC(=O)C2C3C=CC4(O3)C2C(=O)N(CCCN2CCCC2)C4C(=O)NC2CCCCC2)cc1Cl (centres undefined)	Pf growth 48h inconclusive
O=C(CSc1nc(-c2ccccc2)cs1)N1CCN(C(=O)c2ccco2)CC1	HCMV antiviral -103.1, CHX counter 18.2 (no result: Pf growth 96h)
CCOC(=O)c1ccc(N2C(=O)c3n[nH]c(C)c3C2c2cccnc2)cc1 (centres undefined)	none
C/C(=N\Nc1nncc2ccccc12)c1ccc(C(C)(C)C)cc1	Pf growth 96h inconclusive, CHX counter 41.9, Shiga inhibitor 97.5 (no result: HCMV antiviral)
COc1cccc(NC(=O)c2ccccc2NC(=O)c2ccncc2)c1	none (no result: Pf growth 96h, CHX counter, Shiga inhibitor, Pf growth 48h)
O=C(CCCN1C(=O)/C(=C/c2cccs2)SC1=S)Nc1cc([N+](=O)[O-])ccc1O	HCMV antiviral -73, Pf growth 96h inconclusive
O=C(NCc1cc(C(F)(F)F)ccc1F)C1CCC(=O)N(C2CCCCCC2)C1 (centres undefined)	Pf growth 96h inconclusive
COC(C(=O)Nc1ccc(S(=O)(=O)Nc2ccc(F)cc2)cc1)c1ccccc1 (centres undefined)	HCMV antiviral -62, Pf growth 96h inconclusive
CCOC(=O)N1CCc2c(sc3nc(SC(C)C)n(N)c(=O)c23)C1	Pf growth 96h 11.7µM, Pf growth 48h inconclusive
COc1ccc(CCNC(=O)C/C(C)=N/NC(=O)c2ccc(N)cc2)cc1OC	Pf growth 96h inconclusive, CHX counter 12
COc1ccc(/C=C/C(=O)Nc2ccccc2C(=O)O)cc1	none
COCCC(=O)N1CCC(C(=O)Nc2ccc(Oc3ccccc3)nc2)CC1	CHX counter 63, Shiga inhibitor 66
Cc1cccc(NC(=S)NC(=O)c2cccs2)n1	CHX counter 24, Shiga inhibitor 115
COc1ccc(CNC(=O)c2cc3cc(OC)ccc3oc2=O)cc1	HCMV antiviral -104!
CN(/N=C/c1cc(Br)cc(Br)c1O)c1ccccc1	none
O=C1CCCC(=O)N1c1ccc(NCCOCCO)c([N+](=O)[O-])c1	none
Oc1ccc(/C=N/Nc2ccnc3cc(Cl)ccc23)c(O)c1O	Pf growth 96h inconclusive, Pf growth 48h inconclusive
Cc1ccc(C(=O)OCC(=O)c2c[nH]c3ccccc23)cc1	CHX counter 48, Shiga inhibitor 81
CN1CCN(C2=Nc3cc(F)ccc3Cc3ccccc32)CC1	none (no result: HCMV antiviral)
Cc1ccc(NC(=O)CSCC(=O)Nc2cc(Cl)ccc2N2CCN(C)CC2)cc1	Pf growth 96h inconclusive, Pf growth 48h 13µM (no result: CHX counter, Shiga inhibitor)
Cc1ccc(-c2[nH]ncc2/C=N/n2c(COc3ccccc3)nc3ccccc3c2=O)cc1	HCMV antiviral -77.9, Pf growth 96h 10.4µM, CHX counter 29.2, Pf growth 48h 11.7µM
CC1(C)Cc2ccccc2C(C(Cc2ccccc2)C(N)=O)=N1 (centres undefined)	none
Nc1cc(-c2ccccc2)nn1S(=O)(=O)c1ccc(F)cc1	HCMV antiviral inconclusive, Pf growth 96h 10.4µM (no result: Pf growth 48h)
O=C(CSc1ncc2c(n1)-c1cc(Cl)ccc1N(Cc1ccccc1)S2(=O)=O)NCCc1ccccc1	none (no result: Pf growth 96h, CHX counter, Shiga inhibitor, Pf growth 48h)
COc1ccc(C2=Nn3c(nnc3-c3ccc(OC)cc3OC)SC2)c(OC)c1	none (no result: HCMV antiviral, Pf growth 96h, Pf growth 48h)
CC1CCN(CC(=O)Nc2ccc(C(=O)N3CCCCC3)cc2)CC1	Pf growth 96h 3.3µM
